Screening data: PubChem, National Center for Advancing Translational Sciences (NCATS)
ALDH1A1 inh – qHTS Assay for Inhibitors of Aldehyde Dehydrogenase 1 (ALDH1A1); Purified ALDH1A1, NADH fluorescence, propionaldehyde substrate; Aldehyde dehydrogenase 1A1 (Homo sapiens), P00352; Potency, µM (doses to about 75.3 µM), most hits filed as inhibitors; actives 7.3% (n = 220,000); active means well fitted inhibition curve with a large enough effect, not every such curve was filed as active; inconclusive means small, poorly fitted or top-dose-only effect, or another doubt; inactive means no such curve, though single readings can be large or run the other way
Target sequence (P00352 whole entry, looked up): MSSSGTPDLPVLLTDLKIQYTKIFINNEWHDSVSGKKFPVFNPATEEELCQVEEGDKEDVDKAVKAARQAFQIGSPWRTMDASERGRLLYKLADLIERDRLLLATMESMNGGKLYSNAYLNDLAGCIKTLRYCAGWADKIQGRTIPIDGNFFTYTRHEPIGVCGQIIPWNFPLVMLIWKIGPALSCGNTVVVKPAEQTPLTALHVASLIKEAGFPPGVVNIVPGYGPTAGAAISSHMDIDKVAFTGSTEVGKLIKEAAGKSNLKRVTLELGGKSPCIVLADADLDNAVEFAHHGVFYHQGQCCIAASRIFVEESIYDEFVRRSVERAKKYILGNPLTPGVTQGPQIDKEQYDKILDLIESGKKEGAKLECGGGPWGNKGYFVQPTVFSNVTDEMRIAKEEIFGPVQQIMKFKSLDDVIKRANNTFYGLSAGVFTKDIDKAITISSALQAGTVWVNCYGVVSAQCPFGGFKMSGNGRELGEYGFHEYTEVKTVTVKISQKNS
IMPase Li cell – qHTS Assay for Identifying the Cell-Membrane Permeable IMPase Inhibitors: Potentiation with Lithium; CHO-M1 cells, IP1 TR-FRET (IP-One), carbachol + lithium; Potency, µM (highest dose often 59.4 µM), usual class: inhibitors; actives 0.35% (n = 210,000); AID 1457, 2008;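 further: IP1 builds up when IMPase is blocked and the TR-FRET signal falls; nearly all actives have a fitted effect of over 50% in size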
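Steps: plate 2000 CHO-M1 cells per well and culture 16–30 h; add compound and lithium; incubate 30 min, 37C; add d2-IP1 tracer and Eu cryptate anti-IP1 antibody in lysis buffer; read after 10 min at room temperature.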
HPGD inh – qHTS Assay for Inhibitors of HPGD (15-Hydroxyprostaglandin Dehydrogenase); purified HPGD, NADH fluorescence kinetic, PGE2 substrate; 15-hydroxyprostaglandin dehydrogenase [NAD(+)] (Homo sapiens), P15428; Potency, µM, actives largely listed as inhibitors; actives 4.3% (n = 150,000); active means well fitted inhibition curve with a large enough effect, not every such curve was filed as active; inconclusive means small, poorly fitted or top-dose-only effect, or another doubt; inactive means no such curve, though single readings can be large or run the other way
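NADH formation kinetics: reaction with 30 uM PGE2 and 1 mM NAD+ (final), 20 nM enzyme, Tris-HCl pH 8 with Tween 20, after 15 min compound preincubation at room temperature. Fluorescence change, last versus first of five reads.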
HTT aggregate – qHTS Multiplex Assay to Identify Dual Action Probes in a Cell Model of Huntington: Aggregate Formation (GFP); PC12 HttQ103-GFP aggregates, Acumen cytometry, 40 h; Potency, µM (highest dose often 46.1 µM), most hits filed as inhibitors; actives 1.1% (n = 220,000); further: nearly all actives have a fitted effect of over 60% in size
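PC12/HTTQ103-GFP, ecdysone-inducible; teb 100 nM; cpd qHTS titration; GFP aggregates read on laser cytometer, Ex 488/Em 500-530 nm.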
IMPase inh – qHTS Assay for Identifying the Cell-Membrane Permeable IMPase Inhibitors | 120,000 tested, under 10 active | Inositol monophosphatase 1 (Rattus norvegicus), P97697 | CHO-M1 cells, IP1 accumulation, HTRF TR-FRET ratio | inhibition (IP1 accumulation), % at 46.1 µM | AID 901, 2007; active means well fitted curve in the direction sought with a large enough effect in the signal ratio, not every such curve was filed as active; inconclusive means small, poorly fitted or top-dose-only effect, or a change in a side signal; inactive means no such curve, though single readings can be large or run the other way; the % refers to the signal ratio;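 further: cells stimulated with carbachol in lithium chloride buffer; higher means more IMPase inhibition seen as more IP1 and lower FRET ratio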
Target sequence (P97697 whole entry, looked up): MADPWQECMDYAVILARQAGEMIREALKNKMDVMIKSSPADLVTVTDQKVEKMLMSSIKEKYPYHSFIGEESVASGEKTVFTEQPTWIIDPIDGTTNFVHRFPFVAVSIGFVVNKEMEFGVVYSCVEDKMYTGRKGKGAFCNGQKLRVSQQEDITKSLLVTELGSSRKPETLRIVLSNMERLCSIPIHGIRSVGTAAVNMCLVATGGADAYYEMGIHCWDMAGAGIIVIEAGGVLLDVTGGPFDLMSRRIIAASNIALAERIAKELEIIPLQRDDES
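CHO-M1 cells (CHO stably expressing M1 receptor), compound up to 46 uM final, stimulated with carbachol (50 uM as added) in buffer with 50mM LiCl, pH 7.4, 30 min at 37C. Cytosolic IP1 read by TR-FRET; AC50 from Hill fits.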
HTT cytoprotect – qHTS Multiplex Assay to Identify Dual Action Probes in a Cell Model of Huntington: Cytoprotection (ATP) | Potency, µM (highest dose often 56.4 µM), most hits filed as activators | AID 1471, 2008 | actives 0.14% (n = 230,000) | PC12 HTT-Q103 induced, cytoprotection, ATP luminescence, 40 h; further: nearly all actives have a fitted effect of over 45% in size
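Quantitative HTS on tebufenozide-induced (100 nM) PC12 cells expressing HTTQ103 exon 1–GFP; compounds tested as a concentration series; survival measured via cellular ATP.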
A number is an active result; . = inactive; ? = inconclusive; / = no result given; [ ] = another dose, or the depositor's remark. Only some compounds are listed: those with a hit (about 9.4% of all), similar ones and a draw of the others. Unless noted, the call rests on the fitted dose curve; in most records, active means well fitted curve in the direction sought with a large enough effect; inconclusive means small, poorly fitted or top-dose-only effect, or another doubt; inactive means no such curve, though single readings can be large; an effect the other way counts as inactive or inconclusive.

SMILES | ALDH1A1 inh | IMPase Li cell | HPGD inh | HTT aggregate | IMPase inh | HTT cytoprotect
CCSC1(SCC)N=C(N)C2(C#N)C(c3ccccc3)NC3=C(CCC3)C12C#N (centres undefined) | . | . | . | . | . | ?
CCN(CC)c1ccc(NC2=C(Cl)C(=O)c3ccccc3C2=O)cc1 | 10µM | . | 7.9µM | ? | / | /
O=C1N/C(=N/O)S/C1=C/c1cccnc1 | . | . | / | / | / | /
O=C1OC(c2ccccc2)=C/C1=C/N1CCOCC1 | 7.9µM | . | . | . | . | .[10 µM]
N#CC1=C(SCc2ccccc2)NC(=O)CC1c1ccco1 (centres undefined) | 22µM | . | . | . | . | .
O=C(N/N=C\c1ccc(Cl)s1)C1COc2ccccc2O1 (centres undefined) | / | / | / | .[9.22 µM] | / | .[10 µM]
CCn1c(C)cc(/C=C2\NC(=O)N(CC(=O)Nc3ccc(F)cc3)C2=O)c1C | . | . | / | . | / | .
O=S(=O)(Nc1ccc(Cc2ccncc2)cc1)c1ccc(Cl)cc1 | . | . | / | ? | / | .[10 µM]
CCN(CC)C(=O)C1CCCN(Cc2ccc3c(c2)OCO3)C1 (centres undefined) | . | . | . | .[9.22 µM] | . | .
c1ccc(-c2nc(N3CCN(c4ccccc4)CC3)nc(-n3ccnc3)n2)cc1 | . | / | / | 14.1µM | . | .
COCc1cc(C)nc2sc(C(=O)N3CCN(c4ccccc4)CC3)c(N)c12 | ? | . | ? | . | . | .
O=S(=O)(c1ccccc1)c1nc(-c2cccc(Cl)c2)oc1N1CCOCC1 | / | / | / | / | . | /
CCOC(=O)N1CCN(C(=O)c2ccc3c(=O)n(-c4ccc(OC)cc4OC)c(=S)[nH]c3c2)CC1 | . | . | . | . | . | .
COc1ccc(C(C)=O)cc1COC(=O)CNC(=O)c1ccc(F)cc1 | ? | . | ? | . | / | .[10 µM]
O=C(/C=C/c1ccco1)NCC1COc2ccccc2O1 (centres undefined) | / | / | / | .[9.22 µM] | / | .[10 µM]
Clc1ccc(NNc2ccnc3cc(Cl)ccc23)cc1 | . | . | . | . | . | .
COc1ccc(CNC(=O)C(c2ccncc2)N(C(=O)Cc2cccs2)c2ccccc2C)cc1 (centres undefined) | ? | . | . | . | .[1.84 µM] | .[10 µM]
CCOC(=O)OCC | ? | . | . | / | / | .
CCOC(=O)C(=O)Nc1nnc(C2CCCCC2)s1 | 32µM | . | 16µM | . | . | .
O=C1c2ccccc2-c2onc3ccc(N4CCCC4)c1c23 | 22.4µM | . | / | . | / | .
CC(C)C(C(=O)O)N1C(=O)/C(=C/C=C/c2ccco2)SC1=S (centres undefined) | ? | . | 3.55µM | . | . | .
CCOC(=O)Cn1nnnc1CN(Cc1cccs1)Cc1cc2cc(C)ccc2[nH]c1=O | 16µM | . | . | . | . | .
CN(C)CCCCN1CCc2c(n(C)c3ccccc23)C1=O | .[13.5 µM] | . | . | / | / | .[10 µM]
O=c1c2cnn(-c3ccccc3)c2nnn1/N=C/c1cccnc1 | 0.4µM | . | . | . | . | .
CCOc1ccc(-n2c(C)cc(/C=N\NC(=O)CC(=O)NC3CCCCC3)c2C)cc1 | . | . | . | . | / | .[10 µM]
SMILES | ALDH1A1 inh | IMPase Li cell | HPGD inh | HTT aggregate | IMPase inh | HTT cytoprotect
CCOC(=O)C1CCCN(CC(O)COc2cccc(C)c2)C1 (centres undefined) | . | . | 25.1µM | . | / | /
CCn1c(=O)c2c(cnn2C)c2ccccc21 | . | . | 31.6µM | 8.91µM | . | .
CCCCOC(=O)c1[nH]c2c(c1C)C(=O)CC(c1cc(OC)c(OC)c(OC)c1)C2 (centres undefined) | 5µM | . | . | ? | . | .
COc1cc(C(=O)NNC(=S)Nc2ccc(S(N)(=O)=O)cc2)cc(OC)c1OC | 10µM | . | / | / | / | /
O=C(O)c1[nH]c2c([N+](=O)[O-])cc([N+](=O)[O-])cc2c1C(=O)O | .[13.5 µM] | . | . | / | / | .[10 µM]
O=c1c(-c2cccs2)nc2cncnc2n1Cc1ccc(F)cc1 | ? | . | / | / | / | .
N/C(CC/C(N)=N/O)=N\O | .[13.5 µM] | . | . | / | / | .[10 µM]
Fc1ccc(OCc2nnc(SCCN3CCOCC3)o2)cc1 | . | . | 22µM | . | . | .[10 µM]
CC1(C)Cc2ccccc2C(CSc2ccccc2C(=O)O)=N1 | 40µM | . | / | .[9.22 µM] | / | .[10 µM]
O=c1c(CCc2ccccc2)nc2cnc(N3CCNCC3)nc2n1CCc1ccccc1 | ? | . | ? | / | / | .
COc1ccc2c(c1)C(C1=C(O)CC(C)(C)CC1=O)C1=C(CC(C)(C)CC1=O)O2 (centres undefined) | . | . | . | . | . | .
COc1ccc(C/C(N)=N/OC(=O)C(c2ccccc2)c2ccccc2)cc1OC | 6.3µM | / | / | . | . | .
CC(=O)NC(Cc1cccc(F)c1)C(=O)NC1CCN(C(=O)c2cccc(C)c2)CC1 (centres undefined) | . | . | / | .[9.22 µM] | / | .[10 µM]
Cc1ccc(C(=O)CC(=O)c2cc(Cl)ccc2O)cc1 | . | . | 28µM | ? | . | .
C=C(C)C(=O)Nc1nnc(-c2ccccc2C)s1 | 7.9µM | . | / | .[9.22 µM] | / | .[10 µM]
FC(F)(F)c1cccc(NC(=S)Nc2cccc(NC(=S)Nc3cccc(C(F)(F)F)c3)n2)c1 | 25µM | / | / | .[9.22 µM] | / | .[10 µM]
Cc1ccc(OCCN2C(=O)S/C(=C\c3ccc(C)o3)C2=O)cc1 | ? | . | . | ? | . | .[10 µM]
CCOC(=O)c1ccc(NC(=S)NN2CCN(C)CC2)cc1 | . | . | / | . | / | .
C=CCN(CC=C)S(=O)(=O)c1ccc(NC(=S)NC(=O)c2ccc(-c3ccccc3)cc2)cc1 | 3.2µM | . | ? | . | . | .
Cc1ccc(S(=O)(=O)n2nc(OC(=O)c3cccs3)cc2N)cc1 | 2µM | . | . | . | . | .
COc1ccc2c(CC(=O)NCCN3C(=O)S/C(=C\c4cccnc4)C3=O)coc2c1 | 22µM | . | / | . | / | .
CC(NC(=O)CSc1nc2ccc(N)cc2s1)c1ccccc1 (centres undefined) | ? | . | / | .[9.22 µM] | / | .[10 µM]
O=S(=O)(CC12C3C4C5C1C2C(Br)(C43)C51OCCO1)c1ccccc1 (centres undefined) | 11.2µM | / | . | / | / | /
CCOc1cccc(C=Nc2cc(C)cc(C)c2O)c1O | 22µM | . | 11µM | . | . | .
S=C(NC1CCCCC1)N1CCN(C2CCCCC2)CC1 | . | . | / | . | / | .[10 µM]
Cc1cc(C)c(OCCOCCn2c(-c3ccc(Cl)cc3)nc3ccccc3c2=O)c(C)c1 | / | / | / | / | . | /
O=C(/C=C/c1c[nH]c2ccccc12)c1ccccc1 | 3.2µM | . | 16µM | . | / | .[10 µM]
O=S(=O)(NCc1ccccc1)c1ccc(S(=O)(=O)N(Cc2ccccn2)Cc2ccco2)cc1 | . | . | . | . | . | .[10 µM]
